Laboratory results reported in PubChem BioAssay (Tox21).
Inconclusive results are not listed. Entries that show only a call come without a potency. The source made the active and inactive calls. Calls follow the shape of the dose curve; as a rule, active = well fitted cell-killing curve with a large enough effect in the repeat runs; inconclusive = weak or mixed curves, or effect the other way; inactive = flat fitted curve, though single readings scatter.

Experiment: qHTS assay to identify small molecule agonists of the androgen receptor (AR) signaling pathway in the presence of an antagonist - cell viability counter screen (AID 1259379); also: nearly all actives have a fitted effect of over 25% in size
Settings: MDA-kb2 viability, CellTiter-Fluor, 16 h; series mostly up to 92.4 µM
Excerpt: National Center for Advancing Translational Sciences [NCATS]
NIH Chemical Genomics Center [NCGC]
U.S. Environmental Protection Agency [EPA]
National Institutes of Environmental Health Sciences [NIEHS]
National Toxicology Program [NTP]
U.S. Food and Drug Administration [FDA]
Androgen receptor (AR) is an important member of nuclear receptor family. Its signaling plays a critical role in AR-dependent prostate cancer and other androgen related diseases. Considerable attention has been given in the past decades to develop methods to study and screen for the environmental chemicals that have the potential to interfere with metabolic homeostasis, reproduction, developmental and behavioral functions. Therefore AR binding assay for screening against androgen agonists and antagonists can be used to identify potential endocrine disruptors.
MDA-kb2 cells (from ATCC, deposited by Wilson et al.) are human breast carcinoma cells that were stably transfected with a luciferase reporter gene under control of the MMTV promoter that contains response elements for both androgen receptor (AR) and glucocorticoid receptor (GR). This particular screening for measuring luciferase reporter gene activity using MDA-kb2 cells against Tox21 10K library compounds is a confirmation study on agonist mode screening in the presence of AR-antagonist compound (Nilutamide) at 3.0uM final concentration. The cytotoxicity of the compounds was tested in parallel by measuring the cell viability using CellTiter-Fluor assay system (Promega, Madison, WI) in the same wells.
Tox21 Assay Protocol Summary:
MDA-kb2 cells (cells cultured without CO2) were dispensed at 3,000 cells/well in 4uL of culture medium into white wall/solid-bottom 1536-well plates (Corning Life Sciences, Corning, NY) using a Multidrop Combi (Thermo Fisher Scientific Inc., Waltham, MA) dispenser. The assay plates were incubated at 37C and 0% CO2 for 5hr. One uL of 3.0uM (final concentration) Nilutamide or assay buffer was added using two separate tips of Flying Reagent Dispenser (FRD, Aurora Discovery, San Diego, CA). Then 23nL of compounds dissolved in DMSO at 15 concentrations and positive controls were transferred to the assay plates using a Pintool station (Wako, San Diego, CA). The assay plates were incubated at 37C and 0% CO2 for 16 hr. After 15hr incubation at 37C, 1uL/well CellTiter-Fluor reagent (Promega Corporation) was added to each well of the assay plates using FRD. After 1hr incubation at 37C and 0% CO2, the fluorescence signal was measured using a ViewLux plate reader (PerkinElmer, Shelton, CT).
Potency is read from the fitted curve at half-maximal effect.

Compound	Potency
CC(=O)N/N=C/c1ccc([N+](=O)[O-])o1	inactive
CNC(=O)c1cnn(-c2nc(N)c3ncn([C@@H]4O[C@H](CO)[C@@H](O)[C@H]4O)c3n2)c1	inactive
CCOC(=O)C1=C(C)NC(C)=C(C(=O)OC)C1c1cccc(Cl)c1Cl (stereo not given)	inactive
Cc1cc(C)c(N)cc1C	inactive
COC(=O)C1=C(C)NC(C)=C(C(=O)O[C@@H]2CCCN(Cc3ccccc3)C2)[C@@H]1c1cccc([N+](=O)[O-])c1	inactive
CCOc1ccc(Cc2nccc3cc(OCC)c(OCC)cc23)cc1OCC	29.8 µM (active)
CN1CC(=O)N2[C@H](c3ccc4c(c3)OCO4)c3[nH]c4ccccc4c3C[C@@H]2C1=O	inactive
Nc1ncnc2c1ncn2[C@H]1CC[C@@H](CO)O1	inactive
CCCCC(CC)CN (stereo not given)	inactive
O=c1[nH]ncc2ccccc12	inactive
CC1=Nc2ccc3ccccc3c2C1(C)C	inactive
CCC(=O)C1CC(C(C)C)CC=C1C (stereo not given)	inactive
CC(=O)Oc1ccc([N+](=O)[O-])cc1CCl	30.6 µM (active)
Oc1cccc(Nc2ccccc2)c1	inactive
C=CC(=O)OCC1CC2CC1C1CCC(COC(=O)C=C)C21 (stereo not given)	inactive
C[C@]12CC[C@@H]3c4ccc(O)cc4CC[C@H]3[C@@H]1CC[C@@H]2OC(=O)CCC1CCCC1	inactive
CCCCCCCCCI	inactive
Cc1ccccc1S	inactive
O=C1Cc2cc(Cl)ccc2N1	inactive
COC(=O)CS	inactive

Compound	Potency
CCC1(CO)COCOC1	inactive
CCCCCCCCC(CCCCCC)C(=O)O (stereo not given)	inactive
CC(C)=CC(=O)C=C(C)C	inactive
N#CCc1ccc(Cl)cc1Cl	inactive
CC(C)(c1ccccc1)c1ccccc1	inactive
CC(=O)[C@H]1[C@H](C#N)C[C@H]2[C@@H]3CC=C4C[C@@H](O)CC[C@]4(C)[C@H]3CC[C@@]21C	inactive
C/C=C(/C(=C/C)c1ccc(O)cc1)c1ccc(O)cc1	inactive
C=CCc1ccccc1OCC(O)CNC(C)C (stereo not given)	inactive
CCCCCCCCOc1ccc(C(=O)O)cc1	inactive
C1C[C@@H]2[C@H]3CC[C@H](C3)[C@@H]2C1	inactive
CCC(C)(C)OC	inactive
CC(C)(O)c1ccc(CNC(=O)c2cccnc2Oc2ccc3nonc3c2)cc1	inactive
O=C1c2ccccc2C(=O)c2c(O)c(O)cc(O)c21	30.6 µM (active)
O=C1NC(=O)c2cc([N+](=O)[O-])ccc21	inactive
C=C(C)CCCC(C)CCO (stereo not given)	inactive
CCCCN(CCN(CCCC)C(=O)N1CCOCC1)C(=O)N1CCOCC1	inactive
CC[N+](CC)(CCNC(=O)C(=O)NCC[N+](CC)(CC)Cc1ccccc1Cl)Cc1ccccc1Cl	inactive
O=C(OCC(O)CO)c1ccccc1Nc1ccnc2cc(Cl)ccc12 (stereo not given)	inactive
Clc1ccc(Nc2nnc(Cc3ccncc3)c3ccccc23)cc1	inactive
O=C=Nc1ccc(Cl)c(Cl)c1	inactive
